ALOX12 inh: Primary qHTS assay for inhibitors of human arachidonate 12S-lipoxygenase (ALOX12): Round 2; Polyunsaturated fatty acid lipoxygenase ALOX12 (Homo sapiens), P18054; purified 12hLO, xylenol orange hydroperoxide absorbance; Potency, µM (titrated, usually from 108 µM), most hits filed as inhibitors; actives 1.1% (n = 580,000); AID 1671190, 2021
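Purified human 12hLO (150 nM final) in 25 mM Hepes, 0.01% Triton X-100, pH 7.0 was preincubated 15 min at room temperature with compound. Then 40 uM arachidonic acid was added, 30 min. Hydroperoxide was read by Fe-XO absorbance ratio 573/405 nm.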
G9a inh: qHTS Assay for Inhibitors of Histone Lysine Methyltransferase G9a; Histone-lysine N-methyltransferase EHMT2 (Homo sapiens), Q96KQ7; G9a H3K9 monomethylation, AlphaScreen, 2 h; Potency, µM (doses to about 102 µM), usual class: inhibitors; actives 8.8% (n = 350,000); AID 504332, 2011; also: nearly all actives have a fitted effect of over 75% in size
Target sequence (Q96KQ7 913-1193 limits assumed): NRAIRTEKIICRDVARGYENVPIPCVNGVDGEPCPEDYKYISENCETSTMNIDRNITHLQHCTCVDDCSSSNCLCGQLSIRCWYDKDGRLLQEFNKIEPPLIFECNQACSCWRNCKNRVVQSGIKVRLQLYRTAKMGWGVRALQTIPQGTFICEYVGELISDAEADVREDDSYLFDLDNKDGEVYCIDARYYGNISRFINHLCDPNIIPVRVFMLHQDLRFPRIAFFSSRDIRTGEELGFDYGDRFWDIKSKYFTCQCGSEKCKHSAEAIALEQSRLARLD
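Signal arises when biotinylated H3K9 peptide, once monomethylated, bridges streptavidin donor and antibody-captured acceptor beads. Enzyme at 20 nM was preincubated 15 min with test compounds; peptide 500 nM and SAM 20 uM then reacted for 2 h.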
PLK1 PBD inh: qHTS for Inhibitors of PLK1-PDB (polo-like kinase 1 - polo-box domain): Primary Screen | Serine/threonine-protein kinase PLK1 (Homo sapiens), P53350 | Plk1 PBD binding of FITC phosphopeptide, fluorescence polarization | Potency, µM, actives largely listed as inhibitors | actives 2.8% (n = 360,000) | AID 720504, 2013; also: series mostly up to about 57 µM; nearly all actives have a fitted effect of over 65% in size
BAZ2B inh: qHTS Assay for Inhibitors of BAZ2B; AlphaScreen BAZ2B-H3K14Ac peptide displacement; actives 4.4% (n = 360,000); Potency, µM (series often up to 114 µM), most hits filed as inhibitors; AID 504333, 2011; also: nearly all actives have a fitted effect of over 60% in size
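AlphaScreen displacement of biotin-H3(5-23)K14Ac peptide (50 nM final) from BAZ2B (50 nM final) in PBS pH 7.4, 0.01% Tween-20; complex preformed 30 min RT, then compounds (top 110 uM) 30 min RT, beads 20 min dark.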
HP1b binding inh: HTS for Inhibitors of HP1-beta Chromodomain Interactions with Methylated Histone Tails; AlphaScreen HP1-beta / biotin-H3K9me3 peptide binding; Potency, µM (doses to about 114 µM), hits mostly inhibitors; Chromobox protein homolog 1 (Homo sapiens), P83916; actives 0.56% (n = 390,000); also: nearly all actives have a fitted effect of over 70% in size
Target sequence (P83916 whole entry, looked up): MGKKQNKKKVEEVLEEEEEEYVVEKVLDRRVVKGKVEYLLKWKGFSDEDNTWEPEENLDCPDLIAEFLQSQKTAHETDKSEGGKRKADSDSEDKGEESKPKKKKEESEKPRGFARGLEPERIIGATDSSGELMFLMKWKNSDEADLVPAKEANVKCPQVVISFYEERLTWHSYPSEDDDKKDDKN
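AlphaScreen: HP1-beta (50 nM) preformed 30 min with biotin-H3(1-18)K9me3 peptide (50 nM) in PBS pH 7.4, 0.01% Tween-20. Compound added for 30 min at RT, then streptavidin donor/nickel chelate acceptor beads (10 ug/mL) for 30 min.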
JMJD2A Tudor inh: qHTS Assay for Inhibitors of JMJD2A-Tudor Domain. Lysine-specific demethylase 4A (Homo sapiens), O75164. AlphaScreen JMJD2A-Tudor / H3K4me3 peptide binding. AID 504339, 2011. Potency, µM (titrated, usually from 114 µM), hits mostly inhibitors. actives 4.4% (n = 390,000); also: nearly all actives have a fitted effect of over 50% in size
Hits are given with their value; 0 = inactive; ? = inconclusive; - = no result given; [ ] = another dose, or the depositor's remark. This is a sample that favours compounds with a hit; in the whole collection about 9% have one here. Calls follow the shape of the dose curve; as a rule, active = well fitted curve in the direction sought with a large enough effect; inconclusive = small, poorly fitted or top-dose-only effect, or another doubt; inactive = no such curve, though single readings can be large; an effect the other way counts as inactive or inconclusive.

SMILES	ALOX12 inh	G9a inh	PLK1 PBD inh	BAZ2B inh	HP1b binding inh	JMJD2A Tudor inh
Cc1cc(OCC(=O)OCC(=O)N(C)c2c(N)n(Cc3ccccc3)c(=O)[nH]c2=O)ccc1Cl	0	6.31µM	0	0	0	0
O=C1CSC(=S)N1/N=C/c1cc(Br)c(O)c(Br)c1	-	40µM	0	35µM	0	16µM
O=C(COc1ccccc1Cl)Nc1ccc(C(=O)O)cc1NC(=O)COc1ccccc1Cl	0	0[12.7 µM]	0	0	0	0
CCOC(=O)c1ccc(Cl)c(S(=O)(=O)N2CCCC2)c1	0	-	21µM	0	0	0[11.4 µM]
C#CCOCCOCCOCCNc1nc(N2CCN(C(=O)CCCCCCCCCCNC(=O)[C@@H](CCSC)n3cc(CCO)nn3)CC2)nc(N2CCN(C(=O)CCCCCCCCCCNC(=O)[C@H](CCC(=O)O)n3cc(CCCCCN)nn3)CC2)n1	-	0[2.33 µM]	0	0	0	0
CN(C)S(=O)(=O)N1CCC(Oc2ccc(C(=O)N3CCCCCC3)cc2)CC1	0	-	0	-	-	-
CCC(=O)OCC(=O)[C@@]1(OC(=O)CC)[C@@H](C)C[C@H]2[C@@H]3CCC4=CC(=O)C=C[C@]4(C)[C@@]3(Cl)[C@@H](O)C[C@@]21C	0	0	0	0	0	0
CC1CCCC(NC(=O)NC(=O)COC(=O)C2=NN(c3ccccc3)C(=O)CC2)C1C (configuration not stated)	0	10µM	0	0	0	0
CC(C)C(Nc1ccc(C(F)(F)F)cc1[N+](=O)[O-])C(=O)O (configuration not stated)	0	?	0	-	0	0
O=c1c(F)cn(C2CCCO2)c(=O)n1Cc1ccc(Cl)cc1 (configuration not stated)	0	0	27µM	0	0	0
Oc1ccc(-c2nc(-c3ccccc3)c(-c3ccc(Br)cc3)[nH]2)cc1	?	0	-	?	0	?
Cc1ccc(CNC(=O)CCC2CCCN(C(=O)CCC(F)(F)F)C2)o1 (configuration not stated)	0	50µM	0	0	0	0
CSc1ccc(CN2CCN(S(=O)(=O)Cc3ccccc3)CC2)cc1	0	89µM	0	0	?	5µM
CC(CNC(=O)c1cc(-c2ccccc2)n[nH]1)c1ccccc1 (configuration not stated)	0	0	-	0	0	0
O=C1[C@@H]2Cc3c([nH]c4ccccc34)C(c3cccc(Br)c3)N2C(=O)CN1C1CCN(Cc2ccccc2)CC1 (some centres not stated)	0	?	0	0	0	?
COc1cc(=O)[nH]c(SCC(=O)Nc2ccc3ccccc3c2)n1	?	0	0	0	0	0
Cc1ccc(/C=C(/NC(=O)c2ccccc2)C(=O)NC(Cc2c[nH]c3ccccc23)C(=O)O)cc1 (configuration not stated)	?	?	0	0	0	0
COCCn1c(-c2ccc(Br)cc2)csc1=Nc1cccnc1	0	40µM	0	11µM	?	45µM
COc1ccc(N(C)S(=O)(=O)c2cccc(C(=O)Nc3ccc(OC)nc3)c2)cc1	0	0	-	0	-	-
Cc1ccccc1NC(=O)Cn1c(=O)n(C)c2ccccc21	0	0	0	0	0	0
CCOc1cc(/C=N\NC(=O)c2ccc(NC(=O)C(C)(C)C)cc2)ccc1OC(=O)c1cccc(C)c1	0	0	0	0	0	0
Cc1ccc(C(=O)NCC(c2ccco2)N2CCc3ccccc32)cc1 (configuration not stated)	?	50µM	0	?	0	?
Nc1ccccc1Nc1cc(-c2cccc(Cl)c2)nn1-c1ccccc1	0	28.2µM	0	22.4µM	?	22.4µM
N#Cc1cccc(N=Cc2c(O)ccc3ccccc23)c1	0	1.4µM	0	0	0	35µM
CN1C(=O)/C(=C/c2ccc(OCc3ccc(F)cc3)cc2)NC1=S	0	0	0	?	0	0
SMILES	ALOX12 inh	G9a inh	PLK1 PBD inh	BAZ2B inh	HP1b binding inh	JMJD2A Tudor inh
O=c1c2ccccc2sc2ccc(Br)cc12	0	-	-	-	-	-
NC(=O)/C(=C/c1ccco1)C(N)=S	?	18µM	?	0	0	?
Fc1cccc(-n2cc(-c3ccccc3)c3c(=S)nc[nH]c32)c1	?	0	0	0	0	0
CCOC(=O)c1c(=O)n(O)c2ccc(C)cc2[n+]1[O-]	?	50µM	0	?	0	89µM
CC(C)CNC(=O)C1Nc2ccc(OC(F)(F)F)cc2C2C=CCC12 (configuration not stated)	?	-	0	-	0	?
CSc1ccccc1-c1n[nH]c(=S)o1	0	6.3µM	?	0	0	?
OC(COc1ccccc1Br)CN1CCNCC1 (configuration not stated)	?	?	0	0	0	0
O=C(N/N=C/c1ccc([N+](=O)[O-])cc1)c1cc2ccccc2o1	0	0	0	0	0	0
O=C(NCCCN1CCOCC1)c1cc(-c2ccco2)nc2ccccc12	0	-	?	-	0	50.1µM
COc1ccc(C2(c3ccc(OC)cc3)NC(=O)N(CC(=O)Nc3ccc(N4CCOCC4)cc3)C2=O)cc1	?	40µM	0	?	?	?
CCN(CC)c1ccc(NC(=O)Cn2cc3c(n2)CCCC3)c(C)c1	?	10µM	-	0	0	?
COC(=O)c1ccc(/C=C(\C#N)c2nc3ccccc3s2)cc1	?	0	0	0	0	0
CCCCCCc1c(C[C@H](N)C(=O)O)o[nH]c1=O	0	-	-	-	-	-
Cc1[nH]c2ccccc2c1-c1csc(NC(=O)CN2CCOCC2)n1	0	35µM	?	79µM	0	?
COc1ccccc1C=C1CCc2ccccc2C1=O	?	-	0	-	-	-
CCOC(=O)c1[nH]c(=O)[nH]c1COC(=O)c1cc2ccccc2o1	0	7.9µM	?	0	?	?
O=C(C1CCN(C2CCN(Cc3ccc4c(c3)CCO4)CC2)CC1)N1CCCC1	0	0[12.7 µM]	0	0	0	0
Cc1ccc(C(=O)Nc2cccnc2)cc1S(=O)(=O)N1CCCC1	0	0	0	0	0	0
